Assay [1] in a line: Cellular Toxicity (caspase-3) HepG2 (AID 654).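 Note: cells exposed to compound for 16 hours before reading; 0% = DMSO alone and 100% = caspase signal from 100 µM tamoxifen.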 The method in brief: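 Caspase 3/7 activation is measured as a luminescence increase (aminoluciferin substrate) after 16 h compound exposure of human hepatocarcinoma HepG2 cells. AC50 values are Hill fits, scaled between DMSO baseline and 100 uM tamoxifen stimulation.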
Assay [2] can be described thus: Cellular Toxicity (caspase-3) HUV-EC-C (AID 656).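 Note: 0% = DMSO basal and 100% = 100 µM tamoxifen.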 A digest of the protocol:
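qHTS; HUV-EC-C, 1000 cells/well; 5 hr settle, 16 hr cmpd, 37°C; Caspase-Glo 3/7, 20 min RT; luminescence. Norm: DMSO = 0%, tamoxifen 100 uM = 100%. Hill-fit AC50.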

Assay [3] can be described thus: Cellular Toxicity (caspase-3) SHSY5Y (AID 657).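 Note: cells exposed to compound for 16 hours at 37 °C.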 A digest of the protocol:
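qHTS, SH-SY5Y, 1500 cells/well, 5 h pre-incubation 37 °C; compound 16 h 37 °C; Caspase-Glo 3/7 1 h RT; luminescence. Norm.: DMSO = 0, 10 uM staurosporine = 100%. Hill fit → AC50.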

Assay [4] is described as follows: Cellular Toxicity (caspase-3) BJ (AID 658).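 Note: cells exposed to compound for 16 hours; 0% = DMSO basal and 100% = 10 µM staurosporine.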 A digest of the protocol:
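Plated BJ cells (1000/well) rested 5 hr, received compound for 16 hr at 37 °C, then Caspase-Glo 3/7 reagent for 1 hr at room temperature before luminescence reading.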

Assay [5] can be described thus: Cellular Toxicity (caspase-3) MRC-5 (AID 659).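 Note: 0% = DMSO basal and 100% = 10 µM staurosporine.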 The method in brief:
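Apoptosis readout in MRC-5 cells: luciferase light generated after caspase 3/7 cleaves a peptide-aminoluciferin substrate, measured post 16 hr compound incubation at 37 °C.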

Assay [6] is described as follows: Cellular Toxicity (caspase-3) Mesangial (AID 660).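 Note: combined caspase 3 and 7 activity read by Caspase-Glo luminescence; cells exposed to compound for 16 h before the caspase read.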 The method in brief:
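Caspase 3/7 activation measured by Caspase-Glo 3/7 luminescence (20 min, room temperature) following 16 h exposure of mesangial cells (1000/well); AC50 from Hill-equation fit, normalized to DMSO and 100 uM tamoxifen.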

Assay [7] can be described thus: Cellular Toxicity (caspase-3) SK-N-SH (AID 661).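 Note: cells exposed to compound for 16 hours; 0% = DMSO basal and 100% = 10 µM staurosporine.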 The method in brief: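 Caspase 3/7 activation was read by luminogenic substrate cleavage after 16 hour treatment of SK-N-SH cells. Signal was scaled between DMSO and 10 uM staurosporine, and concentration-response data were fitted with the Hill equation for AC50.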
The nature of assay [8]: Cellular Toxicity (caspase-3) H-4-II-E (AID 663).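 Note: cells exposed to compound for 16 hr before readout; 0% = DMSO basal and 100% = 100 µM tamoxifen.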 The method in brief: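 Caspase 3/7 activation measured in H-4-II-E cells in complete culture medium after 16 hr treatment at 37 °C, using luciferase-coupled substrate readout; AC50 values come from Hill-equation fits of normalized concentration-response data.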
Assay [9] is described as follows: Cellular Toxicity (caspase-3) Hek293 (AID 664).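 Note: cells exposed to compound for 16 h at 37 °C before readout.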 A digest of the protocol: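 Concentration-response qHTS: caspase 3/7 activation measured by luminescent aminoluciferin substrate cleavage after 16 h compound exposure of Hek 293 cells. AC50 from Hill equation, with DMSO as basal and 100 uM tamoxifen as 100%.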
Assay [10] is described as follows: Cellular Toxicity (caspase-3) N2a (AID 665).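 Note: compound exposure lasted 16 h at 37 °C before readout.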 A digest of the protocol:
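Caspase-3/7 activation measured as luminescence from Caspase-Glo reagent (1 h, room temperature) after 16 h compound exposure of mouse N2a cells. AC50 values from Hill-equation concentration-response, scaled between DMSO and 10 uM staurosporine.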

Assay [11] has as its target Androgen receptor (Homo sapiens) (UniProt P10275). In words: qHTS assay for small molecule agonists of androgen receptor signaling (AID 588515; active = well fitted curve in the direction sought with a large enough effect in the signal ratio, with a control signal flat; the % refers to the signal ratio; note: % is set by controls: 0 for no effect and ±100 for the full control effect). Conditions: AR-UAS-bla HEK293, beta-lactamase ratio, agonist 16 h; stronger effect = higher value. The method in brief: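 Stimulation of an AR-responsive β-lactamase reporter in GripTite HEK293 cells was measured after 16 h compound exposure at 37 °C, via CCF4 fluorescence after 2 h RT. EC50 from Hill fits, normalized to R1881 at 30 nM.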

Assay [12] shares this target. In words: qHTS assay for small molecule antagonists of androgen receptor signaling (AID 588516; active = well fitted curve in the direction sought with a large enough effect in the signal ratio, with a control signal flat, not every such curve was filed as active; the % refers to the signal ratio; note: % is set by controls: 0 for no effect and ±100 for the full control effect). The method in brief: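 Cells were plated and incubated 5 h, compounds added in titration, then R1881 (10 nM final) as agonist. After 16 h at 37 C, CCF4 substrate was loaded for 2 h at room temperature and fluorescence measured.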
(qHTS replaces the single test concentration by a dilution series.)

For assay [13], the target named is Peroxisome proliferator-activated receptor delta (Homo sapiens) (UniProt Q03181). In words: qHTS assay for small molecule agonists of peroxisome proliferator-activated receptor delta signaling (AID 588534; calls by dose curve;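 note: 0% = DMSO basal wells and 100% = positive control agonist at 10 µM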). The method in brief:
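Agonist-mode beta-lactamase reporter readout (CCF4 dye, 2 h at RT) after 18 h at 37 °C exposure to a titration; Hill-equation fitting gave EC50 and maximal response.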

The nature of assay [14]: qHTS assay for small molecule antagonists of peroxisome proliferator-activated receptor delta signaling (AID 588535; active = well fitted inhibition curve with a large enough effect in the signal ratio, with a control signal flat, not every such curve was filed as active; the % refers to the signal ratio;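 for max response: cells co-treated with a PPAR-delta agonist as stimulator during compound exposure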). Conditions: HEK293T PPARd-UAS-bla, beta-lactamase FRET ratio, 18 h; 460 nm channel. The method in brief:
(§1)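 Inhibition of PPAR-delta response element-driven beta-lactamase expression is measured in HEK293T cells exposed to a compound titration series for 18 hrs at 37 C. Half-maximal inhibition comes from Hill equation fitting.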

Assay [15] deals with Peroxisome proliferator-activated receptor delta (Homo sapiens) (UniProt Q03181). The description is as above. A digest of the protocol:
as §1

Assay [16] has as its target Thyroid hormone receptor beta (Homo sapiens) (UniProt P10828). In words: qHTS assay for small molecule agonists of thyroid hormone receptor beta signaling (AID 588545; calls by dose curve). A digest of the protocol: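 Agonist-mode beta-lactamase reporter assay, HEK 293 cells, 2% charcoal/dextran FBS; cells plated 4 hrs, compound 18 hrs at 37 C, CCF4 2 hrs RT. Normalized to 10 nM T3 (100%) and DMSO (0%); Hill fit gives EC50, efficacy.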

The nature of assay [17]: qHTS assay for small molecule activators of the p53 signaling pathway (AID 651743; active = well fitted activation curve with a large enough effect in the signal ratio, not every such curve was filed as active; the % refers to the signal ratio; note: series mostly up to about 92 µM; % of control where 0% means no effect). Particulars: HCT-116 p53RE-bla, beta-lactamase FRET ratio, 16 h; activation: stronger effect = higher value. The method in brief: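 Agonist-mode quantitative HTS in HCT-116 cells carrying a p53-response-element beta-lactamase reporter; 16 h compound treatment at 37 C, then FRET substrate loading for 2 h at room temperature and fluorescence read.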

Assay [18] is described as follows: qHTS assay for small molecule activators of the nuclear factor-kappa B (NF-kB) signaling pathway (AID 651749; active = well fitted activation curve with a large enough effect in the signal ratio; the % refers to the signal ratio; note: series mostly up to about 77 µM; % of control where 0% means no effect). Particulars: NF-kB-bla ME-180 cells, beta-lactamase FRET ratio, 16 h; activation: stronger effect = higher value. The method in brief:
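Human ME-180 cervical cells with an NF-kB-bla construct; compounds added via 23 nL pin transfer, DMSO as vehicle; incubation 16 hr. Reporter activity measured by FRET disruption.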

Assay [19] addresses Tumor necrosis factor (Homo sapiens) (UniProt P01375). In words: qHTS assay to identify small molecules that stimulate Tumor Necrosis Factor-alpha (TNF-alpha) secretion (AID 651757; active = well fitted curve in the direction sought with a large enough effect in the signal ratio; the % refers to the signal ratio; note: 0% is about no effect). The method in brief:
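Secreted TNF-alpha quantified by TR-FRET sandwich of two labeled anti-TNF-alpha antibodies, incubated 3 hr at room temperature. Preceded by 17 hr, 37 C compound treatment of THP-1 cells at 3000 cells/well.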

Assay [20] has as its target Nuclear receptor subfamily 1 group I member 2 (Rattus norvegicus) (UniProt Q9R1A7). In words: qHTS assay for small molecule activators of the rat pregnane X receptor (rPXR) signaling pathway (AID 651751; call rule not given here; note: 0% is about no effect). Particulars: rPXR reporter cells, luciferase (One-Glo), 24 h.

“And” between values parts separate entries of the source, which are not always exact repeats. Equal entries are not always repeated. Inconclusive results are not listed. The source made the active and inactive calls. Unless noted, calls come from the whole dose curve; as a rule, active = well fitted curve in the direction sought with a large enough effect; inconclusive = small, poorly fitted or top-dose-only effect, or another doubt; inactive = no such curve, though single readings can be large; an effect the other way counts as inactive or inconclusive.

Chain of Androgen receptor (Homo sapiens) (P10275 whole entry, looked up): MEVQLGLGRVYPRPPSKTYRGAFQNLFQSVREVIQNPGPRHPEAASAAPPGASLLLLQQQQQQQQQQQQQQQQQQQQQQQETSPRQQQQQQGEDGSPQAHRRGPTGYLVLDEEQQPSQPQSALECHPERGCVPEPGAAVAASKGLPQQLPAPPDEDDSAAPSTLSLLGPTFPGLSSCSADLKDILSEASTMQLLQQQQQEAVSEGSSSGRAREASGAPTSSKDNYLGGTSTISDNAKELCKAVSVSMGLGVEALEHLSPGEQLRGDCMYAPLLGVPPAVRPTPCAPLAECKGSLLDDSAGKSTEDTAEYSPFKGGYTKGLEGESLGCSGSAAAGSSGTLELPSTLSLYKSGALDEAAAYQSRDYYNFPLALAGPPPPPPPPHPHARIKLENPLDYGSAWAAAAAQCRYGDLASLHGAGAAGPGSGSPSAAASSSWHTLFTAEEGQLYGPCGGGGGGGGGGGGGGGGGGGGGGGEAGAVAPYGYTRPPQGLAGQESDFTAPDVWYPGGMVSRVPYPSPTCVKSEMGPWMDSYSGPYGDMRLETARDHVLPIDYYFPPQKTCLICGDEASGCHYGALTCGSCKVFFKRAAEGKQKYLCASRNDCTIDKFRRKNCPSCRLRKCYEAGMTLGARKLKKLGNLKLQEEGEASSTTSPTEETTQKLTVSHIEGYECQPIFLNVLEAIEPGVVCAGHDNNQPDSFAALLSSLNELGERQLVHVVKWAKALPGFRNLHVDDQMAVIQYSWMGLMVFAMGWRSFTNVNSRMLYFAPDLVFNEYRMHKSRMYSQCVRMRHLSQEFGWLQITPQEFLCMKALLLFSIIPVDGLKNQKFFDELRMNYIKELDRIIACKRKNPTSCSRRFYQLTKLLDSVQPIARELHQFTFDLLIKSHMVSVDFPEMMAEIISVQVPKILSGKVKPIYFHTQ
Chain of Nuclear receptor subfamily 1 group I member 2 (Rattus norvegicus) (Q9R1A7 whole entry, looked up): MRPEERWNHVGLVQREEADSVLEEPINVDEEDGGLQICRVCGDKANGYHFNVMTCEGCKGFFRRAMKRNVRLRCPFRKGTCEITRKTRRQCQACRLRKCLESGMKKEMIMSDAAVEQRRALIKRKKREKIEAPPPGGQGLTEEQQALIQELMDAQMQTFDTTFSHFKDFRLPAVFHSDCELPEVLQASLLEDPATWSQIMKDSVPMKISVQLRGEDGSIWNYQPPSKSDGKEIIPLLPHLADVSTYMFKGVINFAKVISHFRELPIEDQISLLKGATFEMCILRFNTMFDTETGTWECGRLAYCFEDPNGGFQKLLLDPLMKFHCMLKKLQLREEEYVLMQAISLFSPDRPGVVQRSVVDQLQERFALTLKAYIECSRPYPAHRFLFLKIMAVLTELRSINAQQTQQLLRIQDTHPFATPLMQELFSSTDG
Chain of Peroxisome proliferator-activated receptor delta (Homo sapiens) (Q03181 whole entry, looked up): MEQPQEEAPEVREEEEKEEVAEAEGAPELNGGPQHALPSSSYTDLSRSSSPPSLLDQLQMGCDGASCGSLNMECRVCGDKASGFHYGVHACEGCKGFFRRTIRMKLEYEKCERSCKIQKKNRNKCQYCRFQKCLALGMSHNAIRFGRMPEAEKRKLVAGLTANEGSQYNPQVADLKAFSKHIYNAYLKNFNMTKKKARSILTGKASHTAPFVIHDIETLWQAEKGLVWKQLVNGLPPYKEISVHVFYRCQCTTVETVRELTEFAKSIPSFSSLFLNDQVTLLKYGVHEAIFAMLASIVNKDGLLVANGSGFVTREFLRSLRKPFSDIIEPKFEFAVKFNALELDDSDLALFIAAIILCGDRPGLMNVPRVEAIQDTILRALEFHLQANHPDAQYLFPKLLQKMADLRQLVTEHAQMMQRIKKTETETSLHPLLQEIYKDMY
Chain of Thyroid hormone receptor beta (Homo sapiens) (P10828 whole entry, looked up): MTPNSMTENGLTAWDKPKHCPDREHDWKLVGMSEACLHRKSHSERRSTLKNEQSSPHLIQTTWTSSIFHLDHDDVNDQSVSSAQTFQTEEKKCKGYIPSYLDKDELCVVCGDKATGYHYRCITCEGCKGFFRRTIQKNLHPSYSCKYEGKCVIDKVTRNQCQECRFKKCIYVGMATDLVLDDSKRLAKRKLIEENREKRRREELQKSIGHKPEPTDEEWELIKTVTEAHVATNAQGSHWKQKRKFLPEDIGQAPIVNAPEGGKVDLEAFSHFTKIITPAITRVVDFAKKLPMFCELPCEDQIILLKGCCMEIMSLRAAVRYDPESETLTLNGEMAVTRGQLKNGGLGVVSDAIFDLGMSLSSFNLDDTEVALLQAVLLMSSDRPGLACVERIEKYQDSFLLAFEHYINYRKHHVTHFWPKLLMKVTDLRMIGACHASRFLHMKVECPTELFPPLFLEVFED
Chain of Tumor necrosis factor (Homo sapiens) (P01375 whole entry, looked up): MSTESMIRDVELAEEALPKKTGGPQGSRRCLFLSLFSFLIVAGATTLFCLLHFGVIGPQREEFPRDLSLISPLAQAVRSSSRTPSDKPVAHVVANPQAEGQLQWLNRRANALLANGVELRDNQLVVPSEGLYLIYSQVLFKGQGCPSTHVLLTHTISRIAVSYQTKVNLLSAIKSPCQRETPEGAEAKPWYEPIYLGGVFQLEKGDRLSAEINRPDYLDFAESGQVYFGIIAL

Turning to `CC(C)(c1ccc(OCC2CO2)cc1)c1ccc(OCC2CO2)cc1` (stereo not given), the molecule was classed as inactive in assay [1], in assay [2], in assay [3], in assay [4], in [5] and in assay [6]. Further, the call in assay [7], in assay [8], in [9], in [10], in [12] and in assay [15] was inactive. Moreover, the molecule was classed as inactive in assay [19]. Further, the activation in [11] is 11.4% (inactive) and -15.4% (inactive); in [17] it was 1.86% (inactive) and -8.3% (inactive); in [18], -1.34% (inactive) and -1.67% (inactive). Further, the Potency result in assay [13] and in assay [16] was “inactive” each time. The max response was 35.6% in [14]; -1.73% (inactive) and 0.566% (inactive) in [20].
